Measurements as given in PubChem BioAssay AID1159580 (chemical genetic matrix, 2015).
“And” between values parts separate entries of the source, which are not always exact repeats. Equal values may be shown once. In all, about 5,500 compounds went through this assay and about 2,000 (36%) were called active. Roughly 18% stayed inconclusive and do not appear here. No stated cut-off is given here; in the data, active means normalized growth mostly below about 0.91 (no sharp cut-off); inconclusive means no clear call, values can overlap the other calls; inactive means mostly above about 0.92. The list shows a part of the results.

Experiment: chemical genetic growth profiling, strain panel (AID 1159580);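 further: tested at 20 µM; growth read once vehicle control cultures reached saturation at 30 °C; 1 = growth at the plate median or of vehicle wells; lower values mean less growth of the strain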
Conditions: S. cerevisiae deletion strains, growth OD

Measured: normalized growth

CN1CCc2cc3c(cc2C1O)OCO3 (centres undefined)
inactive: locus YAL021C, strain ccr4, active compounds read low 1.03 | locus YAL026C, strain drs2, active compounds read low 0.986 | locus YAL030W, strain snc1, active compounds read low 0.993 | locus YBL061C, strain skt5, active compounds read low 0.984 | locus YBR009C, strain hhf1, active compounds read low 1.01 | locus YBR021W, strain FUR4, active compounds read low 1.08 | locus YBR023C, strain chs3, active compounds read low 1.01 | locus YBR171W, strain sec66, active compounds read low 0.978 | locus YBR229C, strain ROT2, active compounds read low 0.954 | locus YBR231C, strain swc5, active compounds read low 0.954 | locus YBR279W, strain paf1, active compounds read low 1 | locus YCL011C, strain gbp2, active compounds read low 1.01 | locus YCL016C, strain dcc1, active compounds read low 1.01 | locus YCL029C, strain bik1, active compounds read low 0.982 | locus YCL061C, strain MRC1, active compounds read low 1 | locus YCL069W, strain vba3, active compounds read low 0.988 | locus YCR088W, strain abp1, active compounds read low 0.988 | locus YDL005C, strain med2, active compounds read low 0.992 | locus YDL035C, strain GPR1, active compounds read low 0.993 | locus YDL040C, strain nat1, active compounds read low 0.995 | locus YDL074C, strain BRE1, active compounds read low 1.03 | locus YDL101C, strain DUN1, active compounds read low 0.977 | locus YDL185W, strain tfp1, active compounds read low 0.969 | locus YDL192W, strain arf1, active compounds read low 0.998 | locus YDR001C, strain nth1, active compounds read low 0.994 | locus YDR069C, strain doa4, active compounds read low 0.969 | locus YDR101C, strain arx1, active compounds read low 1.02 | locus YDR137W, strain rgp1, active compounds read low 0.981 | locus YDR150W, strain NUM1, active compounds read low 0.987 | locus YDR159W, strain sac3, active compounds read low 0.946 | locus YDR162C, strain NBP2, active compounds read low 0.943 | locus YDR195W, strain ref2 0.934 | locus YDR297W, strain sur2, active compounds read low 1.01 | locus YDR318W, strain mcm21, active compounds read low 0.978 | locus YDR334W, strain swr1, active compounds read low 0.993 | locus YDR335W, strain msn5, active compounds read low 1.01 | locus YDR388W, active compounds read low 0.956 | locus YDR392W, strain spt3, active compounds read low 0.926 | locus YDR502C, strain sam2, active compounds read low 0.973 | locus YEL003W, strain gim4, active compounds read low 0.966 | locus YEL037C, strain rad23, active compounds read low 1 | locus YEL061C, strain CIN8 (second series), active compounds read low 0.987 | locus YEL061C, strain CIN8, active compounds read low 0.99 | locus YER015W, strain faa2, active compounds read low 0.996 | locus YER016W, strain bim1, active compounds read low 0.986 | locus YER110C, active compounds read low 0.977 | locus YER111C, strain swi4, active compounds read low 0.992 | locus YER155C, strain BEM2 (second series), active compounds read low 0.962 | locus YER155C, strain BEM2, active compounds read low 0.984 | locus YER167W, strain BCK2, active compounds read low 0.986 | locus YFR010W, strain ubp6, active compounds read low 0.979 | locus YGL078C, strain dbp3, active compounds read low 0.995 | locus YGL086W, strain mad1, active compounds read low 1.05 | locus YGL167C, strain pmr1, active compounds read low 0.989 | locus YGL173C, strain kem1, active compounds read low 0.994 | locus YGL227W, strain vid30, active compounds read low 0.986 | locus YGL240W, strain doc1, active compounds read low 0.957 | locus YGL248W, strain PDE1, active compounds read low 0.974 | locus YGL253W, strain hxk2, active compounds read low 0.988 | locus YGR135W, strain pre9, active compounds read low 0.966 | locus YGR252W, strain gcn5, active compounds read low 0.95 | locus YHR013C, strain ard1, active compounds read low 0.995 | locus YHR027C, strain rpn1, active compounds read low 0.991 | locus YHR030C, strain SLT2, active compounds read low 0.992 and 1.09 | locus YHR079C, strain IRE1 (second series), active compounds read low 0.978 | locus YHR079C, strain IRE1, active compounds read low 1.1 | locus YHR094C, strain hxt1, active compounds read low 0.968 | locus YHR129C, strain ARP1, active compounds read low 0.99 | locus YHR142W, strain chs7, active compounds read low 1.01 | locus YHR200W, strain rpn10, active compounds read low 0.964 | locus YIL066C, strain RNR3, active compounds read low 0.989 | locus YIL073C, strain SPO22, active compounds read low 0.988 | locus YIL125W, strain kgd1, active compounds read low 0.988 | locus YIR030C, strain dcg1, active compounds read low 0.977 | locus YJL092W, strain hpr5, active compounds read low 1 | locus YJL095W, strain BCK1 (second series), active compounds read low 1.01 | locus YJL095W, strain BCK1, active compounds read low 0.953 and 1.06 | locus YJL115W, strain asf1, active compounds read low 0.994 | locus YJL129C, strain trk1, active compounds read low 0.979 | locus YJL134W, strain LCB3, active compounds read low 0.989 | locus YJL154C, strain vps35, active compounds read low 0.989 | locus YJL164C, strain tpk1, active compounds read low 1 | locus YJL166W, strain qcr8, active compounds read low 0.98 | locus YJL168C, strain set2, active compounds read low 0.989 | locus YJL187C, strain SWE1 (second series), active compounds read low 0.974 | locus YJL187C, strain SWE1, active compounds read low 0.995 | locus YJR043C, strain POL32, active compounds read low 0.975 | locus YJR066W, strain TOR1, active compounds read low 0.999 | locus YJR075W, strain HOC1, active compounds read low 0.976 | locus YKL009W, strain mrt4, active compounds read low 0.964 | locus YKL068W, active compounds read low 0.989 | locus YKL085W, strain MDH1 (second series), active compounds read low 0.974 | locus YKL085W, strain MDH1, active compounds read low 0.974 | locus YKL160W, strain elf1, active compounds read low 0.996 | locus YKR001C, strain vps1, active compounds read low 0.998 | locus YKR026C, strain gcn3, active compounds read low 0.978 | locus YKR091W, strain srl3, active compounds read low 0.992 | locus YLL001W, strain dnm1, active compounds read low 0.983 | locus YLL026W, active compounds read low 0.998 | locus YLL041C, strain sdh2, active compounds read low 0.999 | locus YLR027C, strain aat2, active compounds read low 0.995 | locus YLR039C, strain RIC1, active compounds read low 0.928 | locus YLR058C, strain SHM2, active compounds read low 0.969 | locus YLR102C, strain apc9, active compounds read low 0.98 | locus YLR113W, strain HOG1, active compounds read low 1.07 | locus YLR221C, strain rsa3, active compounds read low 1 | locus YLR258W, strain gsy2, active compounds read low 1.01 | locus YLR262C, strain YPT6 (second series), active compounds read low 1.01 | locus YLR262C, strain YPT6, active compounds read low 0.911 | locus YLR268W, strain sec22, active compounds read low 1 | locus YLR320W, strain mms22, active compounds read low 0.985 | locus YLR330W, strain CHS5, active compounds read low 0.991 | locus YLR342W, strain FKS1 (second series), active compounds read low 1.04 | locus YLR342W, strain FKS1, active compounds read low 0.999 | locus YLR357W, strain rsc2, active compounds read low 0.977 | locus YLR370C, strain arc18, active compounds read low 1 | locus YLR371W, strain rom2, active compounds read low 0.985 | locus YLR384C, strain iki3, active compounds read low 0.981 | locus YLR418C, strain cdc73, active compounds read low 0.95 | locus YML016C, strain PPZ1, active compounds read low 0.992 | locus YML032C, strain rad52, active compounds read low 0.974 | locus YML120C, strain ndi1, active compounds read low 0.995 | locus YML124C, strain tub3, active compounds read low 0.983 | locus YMR058W, strain fet3, active compounds read low 1.01 | locus YMR078C, strain ctf18, active compounds read low 0.984 | locus YMR125W, strain sto1, active compounds read low 0.987 | locus YMR129W, active compounds read low 0.987 | locus YMR205C, strain PFK2, active compounds read low 0.996 | locus YMR223W, strain ubp8, active compounds read low 0.956 | locus YMR231W, strain pep5, active compounds read low 0.979 | locus YMR263W, strain SAP30, active compounds read low 0.981 | locus YMR307W, strain GAS1, active compounds read low 0.951 | locus YNL067W, strain RPL9B, active compounds read low 0.97 | locus YNL071W, strain lat1, active compounds read low 1 | locus YNL153C, strain GIM3, active compounds read low 0.968 | locus YNL183C, strain NPR1, active compounds read low 0.999 | locus YNL209W, strain ssb2, active compounds read low 1 | locus YNL233W, strain BNI4, active compounds read low 0.998 | locus YNL248C, strain rpa49, active compounds read low 1 | locus YNL250W, strain rad50, active compounds read low 0.988 | locus YNL271C, strain bni1, active compounds read low 0.982 | locus YNL298W, strain CLA4, active compounds read low 0.956 | locus YNL307C, strain MCK1, active compounds read low 0.988 | locus YNL322C, strain KRE1 (second series), active compounds read low 1 | locus YNR049C, strain mso1, active compounds read low 1 | locus YNR052C, strain pop2, active compounds read low 0.982 | locus YOL012C, strain htz1 1.7 | locus YOL147C, strain pex11, active compounds read low 0.986 | locus YOR001W, strain rrp6, active compounds read low 0.961 | locus YOR061W, strain CKA2, active compounds read low 0.969 | locus YOR069W, strain VPS5, active compounds read low 0.994 | locus YOR070C, strain gyp1, active compounds read low 0.993 | locus YOR080W, strain dia2, active compounds read low 0.977 | locus YOR083W, strain WHI5, active compounds read low 1.01 | locus YOR106W, strain vam3, active compounds read low 1.01 | locus YOR136W, strain idh2, active compounds read low 0.989 | locus YOR144C, strain elg1, active compounds read low 0.977 | locus YOR184W, strain ser1, active compounds read low 0.959 | locus YOR231W, strain MKK1, active compounds read low 1.09 | locus YOR265W, strain rbl2, active compounds read low 1.01 | locus YOR270C, strain vph1, active compounds read low 0.995 | locus YOR290C, strain snf2, active compounds read low 1.04 | locus YOR316C, strain cot1, active compounds read low 0.979 | locus YPL051W, strain arl3, active compounds read low 0.994 | locus YPL078C, strain atp4, active compounds read low 1.01 | locus YPL106C, strain sse1, active compounds read low 0.994 | locus YPL240C, strain hsp82, active compounds read low 0.99 | locus YPL241C, strain CIN2, active compounds read low 0.988 | locus YPL256C, strain CLN2, active compounds read low 1.08 | locus YPR119W, strain clb2, active compounds read low 0.982 | locus YPR141C, strain kar3, active compounds read low 0.978 | locus YPR163C, strain tif3, active compounds read low 0.987 | locus YPR167C, strain met16, active compounds read low 0.99 | strain wtn01, active compounds read low 1.04
